Where “and” joins values, the source holds several entries; their conditions need not be identical. Equal entries are not always repeated. Some compounds were tested as several samples or in several runs, with calls that do not always agree. Calls of active or inactive are those of the source. How the source made its calls: active means hit-call score of the fitted dose curve at least 0.9, where 1 is the maximum; inactive means score below 0.9.
Legend:
[1] = target: Bile acid receptor (Homo sapiens) (UniProt Q96RI1); assay: ATG_IR1_CIS: Attagene CIS-FACTORIAL HepG2 Assay for human Nuclear Receptor Subfamily 1 Group H Member 4 (NR1H4), IR1 submotif (AID 2282946); conditions: IR1 reporter transcription, actives raise or lower the signal
Bile acid receptor (Homo sapiens), sequence (Q96RI1 whole entry, looked up): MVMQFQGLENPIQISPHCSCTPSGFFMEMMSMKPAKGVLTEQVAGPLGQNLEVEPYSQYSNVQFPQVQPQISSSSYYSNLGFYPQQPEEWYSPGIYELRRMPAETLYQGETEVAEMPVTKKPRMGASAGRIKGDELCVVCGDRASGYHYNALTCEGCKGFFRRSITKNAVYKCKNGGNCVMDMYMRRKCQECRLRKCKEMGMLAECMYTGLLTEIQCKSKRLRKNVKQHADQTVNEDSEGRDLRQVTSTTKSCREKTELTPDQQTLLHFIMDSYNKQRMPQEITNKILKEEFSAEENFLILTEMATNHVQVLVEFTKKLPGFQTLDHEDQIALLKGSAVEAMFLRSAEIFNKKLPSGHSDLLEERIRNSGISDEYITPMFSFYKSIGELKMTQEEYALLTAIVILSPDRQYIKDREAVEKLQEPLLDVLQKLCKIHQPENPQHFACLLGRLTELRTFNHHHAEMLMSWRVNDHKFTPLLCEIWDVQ
How it was run: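 HepG2 cells transiently transfected with multiple cis-promoter-driven reporter units to measure endogenous transcription factor activity; 24 h exposure. Reporter mRNA read by RT-PCR, FAM labelling, HpaI digestion and capillary electrophoresis. Bidirectional fit versus DMSO.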

[2] = ATG_ISRE_CIS: Attagene CIS-FACTORIAL HepG2 Assay for human Interferon Regulatory Factor 1 (IRF1) binding to an Interferon-Stimulated Response Element (ISRE) (AID 2282948); conditions: HepG2 ISRE cis-reporter (Attagene), mRNA transcription readout; actives raise or lower the signal
How it was run: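 Quantitation relies on labelled RT-PCR fragments separated by capillary electrophoresis. Human HepG2 cells bearing cis-promoter reporter constructs were treated 24 h; DMSO served as baseline for bidirectional fitting.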

[3] = ATG_M_32_CIS: Attagene CIS-FACTORIAL HepG2 Assay for M32 Transcription Factor (Internal Marker) (AID 2282949); conditions: HepG2 Attagene cis-factorial M32 reporter, mRNA; actives raise or lower the signal;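 further: background control marker of the multiplexed CIS panel rather than a real target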
How it was run: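 Internal background marker read-out: RT-PCR/capillary electrophoresis fluorescence of reporter transcripts from transiently transfected HepG2 cells after 24 h chemical exposure. Activity fitted bidirectionally relative to DMSO negative control.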

[4] = ATG_M_06_CIS: Attagene CIS-FACTORIAL HepG2 Assay for M06 Transcription Factor (Internal Marker) (AID 2282950); conditions: HepG2 Attagene CIS-FACTORIAL M06 internal marker reporter; actives raise or lower the signal
How it was run: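 Fluorescence-labelled RT-PCR products from cis-promoter reporter units, cut with HpaI and resolved by capillary electrophoresis, give the signal. Cells are human HepG2, dosed for 24 h. Serves as background control, fitted relative to DMSO.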

[5] = target: Hypoxia-inducible factor 1-alpha (Homo sapiens) (UniProt Q16665); assay: ATG_HIF1a_CIS: Attagene CIS-FACTORIAL HepG2 Assay for human Hypoxia Inducible Factor 1 (HIF1A) (AID 2282951); conditions: HepG2 Attagene cis-factorial HIF1a reporter transcription; actives raise or lower the signal
Hypoxia-inducible factor 1-alpha (Homo sapiens), sequence (Q16665 whole entry, looked up): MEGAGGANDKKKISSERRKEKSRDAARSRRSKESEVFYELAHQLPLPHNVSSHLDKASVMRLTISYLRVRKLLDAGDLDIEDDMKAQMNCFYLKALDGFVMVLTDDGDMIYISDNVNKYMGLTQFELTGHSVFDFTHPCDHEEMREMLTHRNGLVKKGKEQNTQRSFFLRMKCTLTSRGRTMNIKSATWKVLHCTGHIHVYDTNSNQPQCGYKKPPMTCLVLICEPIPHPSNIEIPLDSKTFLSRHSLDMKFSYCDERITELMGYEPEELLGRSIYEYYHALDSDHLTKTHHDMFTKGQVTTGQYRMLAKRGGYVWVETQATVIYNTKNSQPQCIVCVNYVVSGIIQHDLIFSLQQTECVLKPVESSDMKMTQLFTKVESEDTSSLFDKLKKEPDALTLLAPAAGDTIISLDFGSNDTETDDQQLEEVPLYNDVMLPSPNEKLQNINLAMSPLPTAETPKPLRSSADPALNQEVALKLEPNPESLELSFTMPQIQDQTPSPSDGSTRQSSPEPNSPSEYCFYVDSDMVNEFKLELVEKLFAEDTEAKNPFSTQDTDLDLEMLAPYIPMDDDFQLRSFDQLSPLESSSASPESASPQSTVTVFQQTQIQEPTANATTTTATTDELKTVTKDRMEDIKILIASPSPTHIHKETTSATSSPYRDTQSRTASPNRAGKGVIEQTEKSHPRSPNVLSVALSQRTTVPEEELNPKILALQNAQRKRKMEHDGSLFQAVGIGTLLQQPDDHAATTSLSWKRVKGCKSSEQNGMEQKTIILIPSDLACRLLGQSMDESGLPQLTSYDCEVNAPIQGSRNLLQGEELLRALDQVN
How it was run: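 Measures endogenous transcription-factor activity through cis-regulated reporter mRNA in HepG2. Cells dosed 24 h; transcripts quantified by RT-PCR with 6-FAM-labelled products separated by capillary electrophoresis; DMSO serves as negative control.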

[6] = target: Hepatocyte nuclear factor 6 (Homo sapiens) (UniProt Q9UBC0); assay: ATG_HNF6_CIS: Attagene CIS-FACTORIAL HepG2 Assay for human Hepatocyte Nuclear Factor 6 (HNF6) (AID 2282952); conditions: HepG2 Attagene cis-factorial HNF6 reporter transcription; actives raise or lower the signal
Hepatocyte nuclear factor 6 (Homo sapiens), sequence (Q9UBC0 whole entry, looked up): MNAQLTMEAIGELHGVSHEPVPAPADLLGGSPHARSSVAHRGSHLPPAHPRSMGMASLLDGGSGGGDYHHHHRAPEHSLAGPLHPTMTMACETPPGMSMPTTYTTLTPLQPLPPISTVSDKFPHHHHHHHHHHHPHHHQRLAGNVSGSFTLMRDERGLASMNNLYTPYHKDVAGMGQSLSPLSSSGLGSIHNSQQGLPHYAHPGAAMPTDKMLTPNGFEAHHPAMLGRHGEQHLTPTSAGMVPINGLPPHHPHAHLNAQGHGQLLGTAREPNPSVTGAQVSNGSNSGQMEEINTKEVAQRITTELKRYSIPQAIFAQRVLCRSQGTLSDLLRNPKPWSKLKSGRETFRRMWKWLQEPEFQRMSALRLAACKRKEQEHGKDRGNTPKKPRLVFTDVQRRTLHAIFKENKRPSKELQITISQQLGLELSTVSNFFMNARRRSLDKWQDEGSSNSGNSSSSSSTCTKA
How it was run: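 Transiently transfected HepG2 cells expressing cis-regulated reporter transcription units were exposed to chemical for 24 h in a 24-well format. Reporter transcript abundance was determined by fluorescence capillary electrophoresis.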

[7] = target: Heat shock factor protein 1 (Homo sapiens) (UniProt Q00613); assay: ATG_HSE_CIS: Attagene CIS-FACTORIAL HepG2 Assay for human Heat Shock Transcription Factor 1 (HSE) (AID 2282953); conditions: HepG2 HSE cis-reporter, Attagene RNA transcription; actives raise or lower the signal
Heat shock factor protein 1 (Homo sapiens), sequence (Q00613 whole entry, looked up): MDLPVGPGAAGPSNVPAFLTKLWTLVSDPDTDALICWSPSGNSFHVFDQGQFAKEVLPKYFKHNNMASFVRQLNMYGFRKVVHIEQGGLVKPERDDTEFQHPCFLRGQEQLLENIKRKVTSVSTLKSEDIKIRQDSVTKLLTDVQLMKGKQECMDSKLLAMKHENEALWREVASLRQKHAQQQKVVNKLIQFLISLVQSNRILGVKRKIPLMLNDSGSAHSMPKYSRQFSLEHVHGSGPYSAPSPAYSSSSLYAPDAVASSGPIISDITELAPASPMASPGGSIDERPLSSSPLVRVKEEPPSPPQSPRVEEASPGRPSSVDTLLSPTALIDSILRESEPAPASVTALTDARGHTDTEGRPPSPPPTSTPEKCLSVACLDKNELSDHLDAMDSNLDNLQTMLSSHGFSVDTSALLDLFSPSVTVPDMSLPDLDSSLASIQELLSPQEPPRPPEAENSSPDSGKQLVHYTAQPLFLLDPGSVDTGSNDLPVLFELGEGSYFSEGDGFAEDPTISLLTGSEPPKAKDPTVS
How it was run: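 After a 24 h incubation with test chemical, transfected HepG2 cells were harvested for RNA; reporter transcripts were measured by RT-PCR and capillary electrophoresis. Values reflect gain or loss of signal relative to DMSO.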

[8] = ATG_MRE_CIS: Attagene CIS-FACTORIAL HepG2 Assay for human Metal Responsive Element (MRE) (AID 2282954); conditions: HepG2 MRE cis-reporter transcription, Attagene multiplex; actives raise or lower the signal
How it was run: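 Fluorescent reporter fragments separated by capillary electrophoresis give mRNA induction for the MRE unit after 24 h treatment of transfected HepG2 cells. Endogenous transcription-factor activity is read; DMSO serves as negative control and baseline.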

[9] = ATG_PBREM_CIS: Attagene CIS-FACTORIAL HepG2 Assay for human Phenobarbital-responsive Enhancer Module (PBREM) (AID 2282955); conditions: HepG2 PBREM cis-reporter, Attagene multiplexed transcription; actives raise or lower the signal
How it was run: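 Fluorescence of labelled reporter cDNA fragments, resolved by capillary electrophoresis, gives mRNA induction in transfected HepG2 cells treated for 24 h; DMSO serves as negative control and baseline.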

[10] = target: Paired box protein Pax-6 (Homo sapiens) (UniProt P26367); assay: ATG_Pax6_CIS: Attagene CIS-FACTORIAL HepG2 Assay for human Paired Box 6 (PAX6) (AID 2282956); conditions: HepG2 CIS-FACTORIAL PAX6 reporter transcription, RNA readout; actives raise or lower the signal
Paired box protein Pax-6 (Homo sapiens), sequence (P26367 whole entry, looked up): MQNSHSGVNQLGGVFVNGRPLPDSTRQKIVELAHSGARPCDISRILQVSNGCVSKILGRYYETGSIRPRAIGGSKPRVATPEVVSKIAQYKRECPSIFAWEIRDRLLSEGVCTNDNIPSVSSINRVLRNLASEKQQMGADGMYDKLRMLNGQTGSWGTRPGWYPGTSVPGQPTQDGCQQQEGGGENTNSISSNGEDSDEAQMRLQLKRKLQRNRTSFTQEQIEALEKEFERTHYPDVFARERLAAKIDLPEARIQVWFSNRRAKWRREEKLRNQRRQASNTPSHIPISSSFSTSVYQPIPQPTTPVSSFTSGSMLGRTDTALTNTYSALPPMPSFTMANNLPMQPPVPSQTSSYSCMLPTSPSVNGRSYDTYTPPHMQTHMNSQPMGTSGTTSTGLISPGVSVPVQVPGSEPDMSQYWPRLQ
How it was run: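 After twenty-four hours of chemical exposure, transfected HepG2 cells are harvested for RNA. Cis-promoter reporter transcripts are amplified, fluorescently labelled and sized by capillary electrophoresis, with gain and loss of signal scored against DMSO.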

[11] = ATG_PXRE_CIS: Attagene CIS-FACTORIAL HepG2 Assay for human Pregnane X Receptor Element (PXRE) (AID 2282957); conditions: HepG2 Attagene CIS-FACTORIAL PXRE reporter, mRNA; actives raise or lower the signal
How it was run: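 Cis-element reporter mRNA in human hepatoma HepG2 cells is measured 24 h post-dosing by RT-PCR, primer-extension labeling and capillary electrophoresis; gain or loss of signal is fitted relative to DMSO.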

[12] = ATG_PPRE_CIS: Attagene CIS-FACTORIAL HepG2 Assay for human Peroxisome Proliferator-activated Response Element (PPRE) (AID 2282958); conditions: HepG2 PPRE cis-element reporter, Attagene transcription factor profiling; actives raise or lower the signal
How it was run: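 Cells are first transfected transiently with the multiplexed reporter library, then dosed for 24 h. Total RNA is reverse-transcribed, amplified, fluorescently end-labeled and HpaI-cut before capillary electrophoresis; activity is fitted bidirectionally against DMSO controls.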

[13] = ATG_RORE_CIS: Attagene CIS-FACTORIAL HepG2 Assay for human RAR-related Orphan Receptor Element (RORE) (AID 2282959); conditions: HepG2 Attagene cis-factorial RORE reporter, mRNA; actives raise or lower the signal
How it was run: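 Cells were HepG2 carrying transfected cis-regulated reporter constructs, dosed for 24 hours. Total RNA was reverse-transcribed and reporter cDNA amplified, fluorescently labeled and sized by capillary electrophoresis. Activity was fitted bidirectionally relative to DMSO.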

[14] = ATG_Sox_CIS: Attagene CIS-FACTORIAL HepG2 Assay for human SRY-box transcription factor (SOX) (AID 2282960); conditions: HepG2 Attagene cis-factorial SOX reporter, mRNA; actives raise or lower the signal
How it was run: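 Transient MRTU transfection of HepG2; 24 h compound incubation; TriZol RNA, oligo(dT) RT, PCR, 6-FAM primer extension, HpaI cut, CE. Bidirectional fit, DMSO = baseline.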

[15] = target: Transcription factor Sp1 (Homo sapiens) (UniProt P08047); assay: ATG_Sp1_CIS: Attagene CIS-FACTORIAL HepG2 Assay for human Specificity Protein 1 (Sp1) (AID 2282961); conditions: HepG2 Sp1 cis-reporter transcription, actives raise or lower the signal
Transcription factor Sp1 (Homo sapiens), sequence (P08047 whole entry, looked up): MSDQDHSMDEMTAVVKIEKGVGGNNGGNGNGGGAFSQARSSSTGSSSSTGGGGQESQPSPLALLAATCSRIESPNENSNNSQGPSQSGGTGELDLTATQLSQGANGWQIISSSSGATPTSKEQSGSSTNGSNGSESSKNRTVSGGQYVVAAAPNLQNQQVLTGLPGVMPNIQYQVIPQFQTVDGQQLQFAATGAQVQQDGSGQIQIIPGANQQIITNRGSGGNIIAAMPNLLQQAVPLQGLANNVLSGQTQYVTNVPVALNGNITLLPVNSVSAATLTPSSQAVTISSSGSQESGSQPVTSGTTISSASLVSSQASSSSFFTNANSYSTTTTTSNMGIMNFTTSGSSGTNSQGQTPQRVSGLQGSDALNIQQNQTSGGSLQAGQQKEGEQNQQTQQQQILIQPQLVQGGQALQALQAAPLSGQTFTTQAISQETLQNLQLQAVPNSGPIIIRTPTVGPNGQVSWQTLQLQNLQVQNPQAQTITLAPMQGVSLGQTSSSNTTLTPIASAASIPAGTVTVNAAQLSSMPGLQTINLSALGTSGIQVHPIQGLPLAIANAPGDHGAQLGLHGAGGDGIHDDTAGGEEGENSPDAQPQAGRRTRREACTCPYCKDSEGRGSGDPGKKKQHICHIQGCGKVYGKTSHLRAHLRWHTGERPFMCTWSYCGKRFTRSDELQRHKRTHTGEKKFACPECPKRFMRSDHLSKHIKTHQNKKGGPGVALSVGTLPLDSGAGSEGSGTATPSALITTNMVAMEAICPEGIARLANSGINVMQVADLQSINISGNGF
How it was run: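 Endogenous Sp1 activity was gauged in human liver HepG2 cells bearing transfected reporter units under a cis-regulating promoter. After 24 h dosing, reporter mRNA was quantified by RT-PCR with capillary electrophoresis, and activity fitted bidirectionally versus DMSO.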

[16] = ATG_SREBP_CIS: Attagene CIS-FACTORIAL HepG2 Assay for human Sterol Regulatory Element Binding (SREBP) (AID 2282962); conditions: HepG2 Attagene cis-factorial SREBP reporter, mRNA; actives raise or lower the signal
How it was run: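 Twenty-four hours after chemical dosing of transfected HepG2 cultures, reporter RNA was converted to cDNA, amplified, end-labelled with 6-FAM and resolved by capillary electrophoresis. Responses were fitted relative to DMSO.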

[17] = target: Signal transducer and activator of transcription 3 (Homo sapiens) (UniProt P40763); assay: ATG_STAT3_CIS: Attagene CIS-FACTORIAL HepG2 Assay for human Signal Transducer and Activator of Transcription 3 (STAT3) (AID 2282963); conditions: HepG2, Attagene cis-factorial STAT3 reporter transcription; actives raise or lower the signal
Signal transducer and activator of transcription 3 (Homo sapiens), sequence (P40763 whole entry, looked up): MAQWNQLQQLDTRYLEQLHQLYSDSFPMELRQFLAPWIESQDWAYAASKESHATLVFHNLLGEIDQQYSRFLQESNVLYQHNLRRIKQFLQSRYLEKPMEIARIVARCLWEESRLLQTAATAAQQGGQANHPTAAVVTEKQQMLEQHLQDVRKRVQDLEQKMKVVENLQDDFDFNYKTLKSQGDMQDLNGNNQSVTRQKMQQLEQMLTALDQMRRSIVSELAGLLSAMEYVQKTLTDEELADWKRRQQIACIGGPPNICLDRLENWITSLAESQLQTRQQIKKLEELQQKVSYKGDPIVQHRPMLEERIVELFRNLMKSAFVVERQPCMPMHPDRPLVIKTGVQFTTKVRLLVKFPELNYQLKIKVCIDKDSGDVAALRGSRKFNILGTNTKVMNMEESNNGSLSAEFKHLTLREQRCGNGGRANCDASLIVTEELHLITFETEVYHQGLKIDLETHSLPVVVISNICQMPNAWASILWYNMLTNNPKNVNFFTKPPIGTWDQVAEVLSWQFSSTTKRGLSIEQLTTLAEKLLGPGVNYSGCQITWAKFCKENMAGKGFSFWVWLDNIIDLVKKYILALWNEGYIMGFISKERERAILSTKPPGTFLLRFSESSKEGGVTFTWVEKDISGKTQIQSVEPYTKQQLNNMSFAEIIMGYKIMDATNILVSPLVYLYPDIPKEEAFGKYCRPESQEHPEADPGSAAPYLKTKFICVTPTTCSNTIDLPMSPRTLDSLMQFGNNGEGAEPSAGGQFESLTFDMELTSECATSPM
How it was run: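 Values derive from bidirectional fits relative to DMSO of reporter mRNA levels, measured by RT-PCR with capillary electrophoresis, in HepG2 cells carrying transiently transfected cis-regulated reporter units and exposed 24 h.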

[18] = ATG_TA_CIS: Attagene CIS-FACTORIAL HepG2 Assay for human TA Basal Promoter (AID 2282964); conditions: HepG2 Attagene CIS-factorial TA basal promoter reporter; actives raise or lower the signal
How it was run: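 Multiplexed mRNA reporter assay, HepG2, 24 h. Reporter cDNA amplified, 6-FAM primer-extended, HpaI-cut, CE-sized; DMSO = negative control and baseline.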

[19] = ATG_TCF_b_cat_CIS: Attagene CIS-FACTORIAL HepG2 Assay for human T-Cell-Factor with beta-catenin (TCF/b-cat) (AID 2282965); conditions: HepG2 TCF/beta-catenin cis-reporter transcription, actives raise or lower the signal
How it was run: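 HepG2, transient MRTU transfection, cis-element-driven reporters (endogenous TFs). 24 h compound exposure. Readout: reporter mRNA by RT-PCR + 6-FAM primer extension, HpaI digest, capillary electrophoresis. Gain/loss fit vs DMSO baseline.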

[20] = ATG_GRE_CIS: Attagene CIS-FACTORIAL HepG2 Assay for human Glucocorticoid Response Elements (GRE) (AID 2282947); conditions: HepG2 GRE cis-reporter, Attagene multiplex mRNA; actives raise or lower the signal
How it was run: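 Endogenous transcription factor activity is read through cis-element reporter constructs transiently transfected into HepG2 cells. After 24 h treatment, labelled RT-PCR products are resolved by capillary electrophoresis; DMSO sets baseline for bidirectional curve fitting.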

Measured: AC50

O=C(Nc1ccc2[nH]ccc2c1)c1cc2cc(F)ccc2n1Cc1cccc(F)c1
inactive: [3] | [4] | [5] | [12] | [13] | [16] | [17]
active: [1] 2.93 µM | [2] 18.2 µM | [6] 18.3 µM | [7] 20.7 µM | [8] 11 µM | [9] 17.3 µM | [10] 13.9 µM | [11] 2.75 µM | [14] 16.8 µM | [15] 14.7 µM | [18] 14 µM | [19] 15.8 µM

Clc1ccc(COC(Cn2ccnc2)c2ccc(Cl)cc2Cl)cc1 (stereo unspecified)
active: [11] 0.697 µM
not listed: [5] | [12] | [13] | [19]
inactive: all other assays above

O=C(O)C(F)(F)C(F)(F)C(F)(F)C(F)(F)C(F)(F)C(F)(F)F
inactive: [1] | [2] | [3] | [4] | [5] | [6] | [7] | [8] | [10] | [11] | [12] | [13] | [14] | [15] | [16] | [17] | [18] | [19]
active: [11] 40.2 µM | [12] 63.7 µM

N#CCc1ccc(Cl)cc1
not listed: [9] | [11] | [20]
inactive: all other assays above

CCN1CCC2(CC1)COc1cc3c(cc12)N(C(=O)c1ccc(-c2ccc(-c4nnc(C)o4)cc2C)cc1)CC3
not listed: [11] | [15] | [19] | [20]
inactive: all other assays above

Oc1cccc2cccnc12
active: [8] 148 µM | [11] 27.5 µM and 95.5 µM
inactive: [1] | [2] | [3] | [4] | [6] | [7] | [8] | [10] | [12] | [13] | [14] | [15] | [16] | [17] | [18] | [19]

CCC(=O)c1ccccc1
not listed: [11] | [15] | [18] | [19] | [20]
inactive: all other assays above
